# Laboratory results published in PubChem BioAssay (Tox21).
# Records with an inconclusive call do not appear. Where a call stands in place of a potency, no number is given. Values without a mark were called inactive. Active and inactive are the calls of the source. Calls follow the shape of the dose curve; as a rule, active = well fitted inhibition curve with a large enough effect in the repeat runs; inconclusive = weak or mixed curves; inactive = no such curve, though single readings can be large or run the other way.
# Target: Cytochrome P450 2C9 (Homo sapiens) (UniProt P11712)
# Sequence (P11712 whole entry, looked up): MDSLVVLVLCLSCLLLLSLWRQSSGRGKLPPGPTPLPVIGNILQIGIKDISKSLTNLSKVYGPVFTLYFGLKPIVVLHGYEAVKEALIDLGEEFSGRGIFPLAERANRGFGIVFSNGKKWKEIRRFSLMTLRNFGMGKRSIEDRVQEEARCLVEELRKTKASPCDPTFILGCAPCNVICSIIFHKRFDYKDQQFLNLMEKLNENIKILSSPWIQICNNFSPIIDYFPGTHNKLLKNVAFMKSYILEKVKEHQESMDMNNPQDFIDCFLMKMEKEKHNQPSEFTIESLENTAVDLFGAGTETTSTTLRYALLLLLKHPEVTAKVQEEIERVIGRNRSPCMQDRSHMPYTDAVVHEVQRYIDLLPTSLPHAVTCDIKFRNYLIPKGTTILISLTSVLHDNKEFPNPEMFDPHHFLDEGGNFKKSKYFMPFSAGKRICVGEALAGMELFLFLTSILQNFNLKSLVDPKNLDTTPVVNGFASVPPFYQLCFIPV
# Experiment: Cytochrome P450 Family 2 Subfamily C Member 9 (CYP2C9) small molecule antagonists: luciferase reporter qHTS assay (AID 1671198); also: nearly all actives have a fitted effect of over 50% in size
# Conditions: P450-Glo CYP2C9 enzyme assay, luciferin luminescence; series mostly up to 115 µM
# Source text: U.S. Tox21 Program National Center for Advancing Translational Sciences [NCATS] U.S. Environmental Protection Agency [EPA] National Institutes of Environmental Health Sciences [NIEHS] National Toxicology Program [NTP] U.S. Food and Drug Administration [FDA] Tox21 Assay Overview: Cytochrome P450 (CYP) enzymes are membrane-bound hemeproteins that play a key role in metabolism of drugs and xenobiotics. Evaluation of the effect of chemicals on CYP isozymes is useful to minimize the adverse drug reactions and toxicities in drug development process. Tox21 chemicals were tested for their effect on CYP enzyme activities by using P450-Glo (TM) screening systems (Promega Corporation, Madison, WI). These systems provide a luminescent method containing proluciferin substrates and are converted to luciferin products by CYP isozymes. The luciferin products formed are detected with a luciferin detection reagent, and the amount of light produced is proportional to CYP activity. P450-Glo (TM) CYP2C9 screening system (Catalog. No. V9790) was used to detect the compounds that interfere in CYP2C9 activity.
# Tox21 Assay Protocol Summary: Two ul of enzyme-substrate mix was dispensed into medium binding white/solid 1536-well plates (Greiner Bio-One North America Inc., Monroe, NC) using a BioRaptr Flying Reagent Dispenser (FRD, Beckman Coulter, Brea, CA). […] The assay plates were incubated at room temperature for 10 min. Then 2 ul of NADPH regeneration solution was added to each well of the assay plates using an FRD and incubated at 37C for 1 h. The reaction was stopped by adding 4 ul of detection reagent using an FRD and after 20 min incubation at room temperature the luminescence signal was measured using a ViewLux plate reader (Perkin Elmer, Shelton, CT). Data were expressed as relative luminescence units.
# Potency is read from the fitted curve at half-maximal effect.
Compound,Potency,"activity change, negative = inhibition"
CCC=O,inactive,–
CCCCCCCCCCCCCCCCC,inactive,–
O=C1CC2CC1C1CCCC21 (stereo not given),inactive,–
Cc1cccc(C)c1NC(=O)C(C)N (stereo not given),inactive,–
N=C(N)c1ccccc1,inactive,–
CCc1nccnc1CC,–,2.92% [at 23.6 µM]
NS(=O)(=O)c1cc2c(cc1Cl)NC(C1CC3C=CC1C3)NS2(=O)=O (stereo not given),12.3 µM (active),–
C=CCOCC(CC)(CO)COCC=C,25.2 µM (active),–
CC(C)NC(=O)NC(C)C,inactive,–
CCCCCCOC(=O)CCCCC(=O)OCCCCCC,31.7 µM (active),–
Cc1ccc(Cl)cc1Cl,inactive,–
O=c1cc(CO)occ1O,inactive,–
COc1ccc2c(c1)CCCC2=O,inactive,–
CN1C(=O)N(C)C(O)C1O (stereo not given),inactive,–
Cn1cc(S(C)=O)c(=O)c2ccc(F)cc21 (stereo not given),inactive,–
N=C(N)c1ccc2cc(OC(=O)c3ccc(N=C(N)N)cc3)ccc2c1,inactive,–
NC(=O)c1cn(Cc2c(F)cccc2F)nn1,inactive,–
O=c1[nH]c(=O)n([C@H]2C[C@H](O)[C@@H](CO)O2)cc1I,inactive,–
FC1(F)C(F)(F)C(F)(F)C2(F)C(F)(F)C(F)(F)C(F)(F)C(F)(F)C2(F)C1(F)F (stereo not given),inactive,–
CC(C)c1cc2c(cc1S(=O)(=O)O)[C@@]1(C)CCC[C@@](C)(C(=O)O)[C@@H]1CC2,inactive,–

Compound,Potency,"activity change, negative = inhibition"
CCOC(=O)C(=O)OCC,inactive,–
FC(F)OC(Cl)C(F)(F)F (stereo not given),inactive,–
Cn1c(N)c(N=O)c(=O)n(C)c1=O,inactive,–
COc1cc(C(=O)N2CCCCCCC2)cc(OC)c1OC,inactive,–
CN1CCN(c2cc3c(cc2F)c(=O)c(C(=O)O)cn3-c2ccc(F)cc2)CC1,inactive,–
CCOC(=O)Nc1ccc(NCc2ccc(F)cc2)nc1N,6.17 µM (active),–
O=C(O)CCCc1ccccc1,inactive,–
C=C(C)C(=O)OCCCCCCCC(C)C,inactive,–
O=C1CCCN1C1CCCCC1,inactive,–
CCOC(=O)[C@H](CCc1ccccc1)N[C@@H](C)C(=O)N1[C@H](C(=O)O)C[C@@H]2CCC[C@@H]21,inactive,–
CCCC(=O)O[C@]1(C(=O)CO)CC[C@H]2[C@@H]3CCC4=CC(=O)CC[C@]4(C)[C@H]3[C@@H](O)C[C@@]21C,inactive,–
CCOC(=O)c1ccc(C)cc1,inactive,–
Cc1cnc(NS(=O)(=O)c2ccc(N)cc2)nc1,inactive,–
CCCCCCCCS(=O)(=O)Cl,32 µM (active),–
CC(C[N+](C)(C)C)OC(N)=O (stereo not given),inactive,–
COc1nc(N)nc2c1ncn2[C@@H]1O[C@H](CO)[C@@H](O)[C@@H]1O,inactive,–
CO[Si](CCCOCC1CO1)(OC)OC (stereo not given),inactive,–
CCOC(=O)c1cccc(N)c1,inactive,–
NC(=O)c1ccc(N)cc1,inactive,–
C1CN(CCOCCN2CCOCC2)CCO1,inactive,–
